Results: PubChem BioAssay (Tox21)
Inconclusive results are not listed. A call without a number means that no potency is given here. The source made the active and inactive calls. The call rests on the fitted dose curve; in most records, active means well fitted curve in the direction sought with a large enough effect in the signal ratio in the repeat runs (not every such curve was filed as active); inconclusive means weak or mixed curves, or effect the other way; inactive means no such curve, though single readings can be large or run the other way; the % refers to the signal ratio.

Target: Estrogen receptor (Homo sapiens) (UniProt P03372)
Assay: qHTS assay to identify small molecule antagonists of the estrogen receptor alpha (ER-alpha) signaling pathway (AID 743069)
Conditions: HEK293 ER-alpha-UAS-bla, beta-lactamase ratio, antagonist mode; series mostly up to 69.4 µM; activity, negative = inhibition: at the top concentration
Text: National Center for Advancing Translational Sciences [NCATS]
NIH Chemical Genomics Center [NCGC]
U.S. Environmental Protection Agency [EPA]
National Institutes of Environmental Health Sciences [NIEHS]
National Toxicology Program [NTP]
U.S. Food and Drug Administration [FDA]
Estrogen receptor (ER), a nuclear hormone receptor, plays an important role in development, metabolic homeostasis and reproduction. Two subtypes of ER, ER-alpha and ER-beta have similar expression patterns with some uniqueness in both types. Endocrine disrupting chemicals (EDCs) and their interactions with steroid hormone receptors like ER causes disruption of normal endocrine function. To identify the compounds that inhibit ER signaling, an ER-alpha-UAS-bla GripTiteTM cell line (Invitrogen, Carlsbad, CA, USA) containing a beta-lactamase reporter gene under the control of an Upstream Activator Sequence (UAS) stably integrated into HEK293 cells was used to screen the Tox21 10K compound library.
Tox21 Assay Protocol Summary:
ER-alpha-bla cells were cultured in assay medium containing 2% charcoal stripped FBS overnight in the culture flasks before the assay was performed. The cells were dispensed at 5,000 cells/5 uL of assay medium per well into black wall/clear-bottom 1536-well plates using a Multidrop Combi (ThermoFisher Scientific, Waltham, MA) dispenser. After the assay plates were incubated at a 37C and 5% CO2 for 4 hr, 23 nL of compounds dissolved in DMSO, positive controls or DMSO only was transferred to the assay plate by a Pintool station (Kalypsys, San Diego, CA), followed by addition of 1 uL of 17beta-estradiol in assay medium using a Flying Reagent Dispenser (Aurora Discovery, San Diego, CA). The plates were incubated at 37C and 5% CO2 for 18 hr. Then 1 uL of LiveBLAzerTM B/G FRET substrate was added using a Flying Reagent Dispenser, the plates were incubated at room temperature for 2 hours, and fluorescence intensity was measured by an Envision plate reader (PerkinElmer, Shelton, CT).
Potency means the concentration at half of the fitted maximal effect.

Sequence of Estrogen receptor (Homo sapiens) (P03372 whole entry, looked up): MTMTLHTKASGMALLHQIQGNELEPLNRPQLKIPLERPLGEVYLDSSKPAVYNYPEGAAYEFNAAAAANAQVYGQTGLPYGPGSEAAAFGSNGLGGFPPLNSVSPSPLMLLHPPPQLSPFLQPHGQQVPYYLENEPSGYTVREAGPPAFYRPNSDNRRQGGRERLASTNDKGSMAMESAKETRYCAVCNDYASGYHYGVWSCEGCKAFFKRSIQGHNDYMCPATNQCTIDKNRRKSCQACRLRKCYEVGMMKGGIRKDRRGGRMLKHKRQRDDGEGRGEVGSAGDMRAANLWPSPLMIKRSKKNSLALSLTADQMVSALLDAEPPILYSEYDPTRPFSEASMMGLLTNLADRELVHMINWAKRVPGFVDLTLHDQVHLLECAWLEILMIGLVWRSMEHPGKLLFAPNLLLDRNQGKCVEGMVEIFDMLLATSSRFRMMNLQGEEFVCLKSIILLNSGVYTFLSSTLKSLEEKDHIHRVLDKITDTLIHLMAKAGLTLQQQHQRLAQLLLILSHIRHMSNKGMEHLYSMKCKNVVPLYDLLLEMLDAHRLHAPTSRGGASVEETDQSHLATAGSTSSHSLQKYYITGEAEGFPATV

| Compound | Potency | activity, negative = inhibition |
| --- | --- | --- |
| Cc1ccc(N(C)C)cc1 | inactive |  |
| O=C(O)CC(C(=O)O)C(CC(=O)O)C(=O)O (stereo not given) | inactive |  |
| CC(=O)Nc1cccc(O)c1 |  | 7.77% (inactive) |
| CC(c1cc2ccccc2s1)N(O)C(N)=O (stereo not given) | inactive |  |
| C=C(C)C(=O)Nc1ccc(Cl)c(Cl)c1 | inactive |  |
| CC(=O)Nc1ccccc1 | inactive |  |
| OCc1cccnc1 | inactive |  |
| O=C(O)CCCC[C@@H]1SC[C@@H]2NC(=O)N[C@@H]21 |  | 17% (inactive) |
| CC[C@H](C)C(=O)O[C@H]1C[C@@H](C)C=C2C=C[C@H](C)[C@H](CC[C@@H]3C[C@@H](O)CC(=O)O3)[C@H]21 |  | -29.8% (inactive) |
| c1ccc2c(c1)ccc1ccccc12 | inactive |  |
| O=C(O)c1ccccc1C(c1ccc(O)cc1)c1ccc(O)cc1 |  | 11% (inactive) |
| c1ccc2scnc2c1 | inactive |  |
| O=P(OC(CCl)CCl)(OC(CCl)CCl)OC(CCl)CCl | 54.9 µM [inhibitor] (active) |  |
| O=C(O)c1cc(=O)c2c(OCC(O)COc3cccc4oc(C(=O)O)cc(=O)c34)cccc2o1 | inactive |  |
| O=[N+]([O-])c1ccc(/C=C/c2ccc([N+](=O)[O-])cc2S(=O)(=O)O)c(S(=O)(=O)O)c1 | inactive |  |
| CCCCC(CC)COC(=O)CCCCC(=O)OCC(CC)CCCC (stereo not given) | inactive |  |
| CC1=CCC2CC1C2(C)C (stereo not given) | inactive |  |
| O=S1(=O)CC=CC1 | inactive |  |
| COS(C)(=O)=O | inactive |  |
| CCN(CC)CCCC(C)Nc1ccnc2cc(Cl)ccc12 (stereo not given) | inactive |  |

| Compound | Potency | activity, negative = inhibition |
| --- | --- | --- |
| O=C(O)c1ccc2c(c1)C(=O)OC2=O | inactive |  |
| CCCCCOC(C)=O | inactive |  |
| OCCOCCOCCO | inactive |  |
| O=S(=O)(O)c1ccc2ccccc2c1 | inactive |  |
| OC[C@H]1O[C@@](CO)(O[C@H]2O[C@H](CO)[C@@H](O)[C@H](O)[C@H]2O)[C@@H](O)[C@@H]1O | inactive |  |
| Cc1cccc(O)c1 | inactive |  |
| CCCCCCCC(=O)OC | inactive |  |
| O=C(O)CCCCCCCCCCC(=O)O | inactive |  |
| O=C(OCCOCCOC(=O)c1ccccc1)c1ccccc1 | inactive |  |
| CC(=O)c1ccccc1 | inactive |  |
| CCCCCC1=CCCC1=O | inactive |  |
| Cc1cc(C)c(C)cc1C |  | -18.4% (inactive) |
| CCc1ccc(CCOc2ccc(CC3SC(=O)NC3=O)cc2)nc1 (stereo not given) |  | -4.71% (inactive) |
| CC1=C(C)S(=O)(=O)CCS1(=O)=O |  | -2.52% (inactive) |
| CCCCN(CCCC)CCCC | inactive |  |
| C/C=C1/CC2C=CC1C2 (stereo not given) | inactive |  |
| CC(=O)CC(=O)Nc1ccccc1C | inactive |  |
| CCc1cccc(C)c1N |  | 8.99% (inactive) |
| O=C(O)c1cc(O)c(O)c(O)c1 | inactive |  |
| O=C=NCCCCCCN=C=O | inactive |  |
